TDP1 inh = TDP1 (human) enzyme inhibition. recombinant TDP1, AlphaScreen DNA substrate cleavage. actives 0.28% (n = 350,000). AID 485290. Q9NUW8. Potency, µM (series often up to 130 µM), for the others: top-dose activity change, negative = inhibition, actives largely listed as inhibitors; further: potency means the concentration at half of the fitted maximal effect; on the % scale 0 is the no-effect control and ±100 the full control effect; nearly all actives have a fitted effect of over 40% in size
Target sequence (Q9NUW8 whole entry, looked up): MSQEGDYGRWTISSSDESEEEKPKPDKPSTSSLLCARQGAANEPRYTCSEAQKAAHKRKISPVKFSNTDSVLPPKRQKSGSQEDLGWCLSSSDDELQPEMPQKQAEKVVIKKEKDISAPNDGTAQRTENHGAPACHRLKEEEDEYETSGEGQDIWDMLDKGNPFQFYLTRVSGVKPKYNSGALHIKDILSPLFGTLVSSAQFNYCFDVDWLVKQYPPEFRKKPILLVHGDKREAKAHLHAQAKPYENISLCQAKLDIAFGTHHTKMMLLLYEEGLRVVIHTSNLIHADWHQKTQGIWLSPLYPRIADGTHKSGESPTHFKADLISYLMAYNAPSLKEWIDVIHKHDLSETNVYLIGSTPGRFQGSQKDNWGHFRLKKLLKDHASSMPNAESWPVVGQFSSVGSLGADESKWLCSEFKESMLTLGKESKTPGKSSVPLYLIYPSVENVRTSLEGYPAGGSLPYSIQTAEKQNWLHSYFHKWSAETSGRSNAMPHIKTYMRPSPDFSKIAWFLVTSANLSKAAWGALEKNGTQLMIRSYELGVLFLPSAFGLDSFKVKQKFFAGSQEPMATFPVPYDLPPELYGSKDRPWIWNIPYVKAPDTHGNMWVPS
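Here, a 5' biotin and 3' phosphotyrosine-FITC DNA oligonucleotide reports Tdp1 activity: intact substrate bridges AlphaScreen beads, while cleavage leaves a 3' phosphate and drops signal. All incubations at room temperature.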
HepG2 viability = counter-screen for TGF-b inhibitors: cytotoxicity in HepG2 cells; HepG2 CAGA-GFP viability, ATP luminescence, 18 h; AID 588856; actives 0.76% (n = 410,000); Potency, µM (doses to about 46.1 µM), for the others: at the highest dose activity change, negative = cytotoxicity, actives largely listed as cytotoxic; further: potency means the concentration at half of the fitted maximal effect
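HepG2 CAGA-GFP cells (1000/well, DMEM with 1% FBS) received compound, then TGF-beta at 500 pg/mL final, and were incubated 18 hours at 37 degrees C. Viability was read by CellTiter-Glo luminescence. Media-only wells were set as complete cell-killing and DMSO as no toxicity.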
TGFb SMAD3 inh = TGF-b pathway inhibition | HepG2 CAGA-GFP TGF-b/SMAD3 reporter, GFP fluorescence, 18 h; TGF-beta stimulated, 500 pg/mL final | AID 588855 | Potency, µM (doses to about 46.1 µM), for the others: at the highest dose activity, negative = inhibition, most hits filed as inhibitors | actives 1.2% (n = 410,000); further: potency means the concentration at half of the fitted maximal effect; on the % scale 0 is the no-effect control and ±100 the full control effect; nearly all actives have a fitted effect of over 65% in size
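HEPG2 CAGA-GFP reporter cells (1000/well, DMEM with 1% FBS) received compounds, then recombinant TGF-beta at 500 pg/mL final for 18 hours at 37 degrees C. Per-cell GFP summed per well was normalised to unstimulated and stimulated DMSO controls before curve fitting.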
IL1B secr inh = inhibitors of inflammasome signaling (IL-1 beta secretion). THP-1 LPS/ATP IL-1B secretion, AlphaLISA, 16 h; hits give low values. activity change, % at 57.5 µM. actives 4.7% (n = 360,000); in the data active means activity change below about -50%; inconclusive means mostly about -30% to -49%; further: on the % scale 0 is the no-effect control and ±100 the full control effect
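Secreted IL-1B measured by AlphaLISA bead assay after 16 h compound exposure of THP-1 cells; compounds (final up to 57.5 uM) added 1 h before LPS (250 ng/mL) and ATP (1.25 mM) stimulation; lower signal means less secretion.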
DT40 TDP1 no CPT = qHTS for Inhibitors of human tyrosyl-DNA phosphodiesterase 1 (TDP1): qHTS in cells in absence of CPT. DT40 Tdp1-/- hTDP1 cells, no CPT, ATP luminescence, 48 h. Potency, µM (series often up to 46.2 µM), for the others: top-dose activity change, negative = growth inhibition, actives largely listed as inhibitors. actives 15% (n = 420,000). AID 686978, 2013; further: potency means the concentration at half of the fitted maximal effect; on the % scale 0 is the no-effect control and ±100 the full control effect; nearly all actives have a fitted effect of over 55% in size
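No-CPT arm: Tdp1-/-;hTDP1 DT40 cells (400/well) plus compounds, incubated ≥48 hr at 37 °C. Readout CellTiter-Glo luminescence.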
TDP1 cell CPT = DT40-hTDP1 cell growth loss with CPT; AID 686979; chicken DT40 Tdp1-/-;hTDP1 cells + 20 nM CPT, ATP luminescence, 48 h; actives 12% (n = 420,000); Potency, µM (top dose mostly 46.2 µM), for inactives: at the top dose activity change, negative = growth inhibition, usual class: inhibitors; further: potency means the concentration at half of the fitted maximal effect; on the % scale 0 is the no-effect control and ±100 the full control effect; nearly all actives have a fitted effect of over 55% in size
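Chicken DT40 Tdp1-/- cells complemented with human TDP1, 400 cells/well, exposed to compounds plus 20 nM camptothecin for at least 48 h at 37 C; viability read as ATP content by CellTiter-Glo luminescence.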
* hit, by the source's call; i = inactive; ? = inconclusive; / = no result given; [ ] = remark or other dose. Shown are actives, neighbours in structure and some others; about 19% of the full set was active somewhere. Unless noted, the call rests on the fitted dose curve; in most records, active means well fitted curve in the direction sought with a large enough effect; inconclusive means small, poorly fitted or top-dose-only effect, or another doubt; inactive means no such curve, though single readings can be large; an effect the other way counts as inactive or inconclusive.

SMILES	TDP1 inh	HepG2 viability	TGFb SMAD3 inh	IL1B secr inh	DT40 TDP1 no CPT	TDP1 cell CPT
Cc1ccc2oc(=O)n(CCNC(=O)Nc3ccc(C)c(F)c3)c2c1	7%	-35%	0%	/	23µM*	?
c1ccc(C2(N3CCCCC3)CCCCC2)cc1	1%	1%	12%	15	-18%	3%
COC12C(COC(N)=O)C3=C(C(=O)C(C)=C(N)C3=O)N1CC1C2N1C (stereo not drawn)	?	-66%	-29%	6	0.065µM*	0.052µM*
Cc1ccc(C)c(OCc2cc(C(=O)N3C[C@H]4C[C@@H](C3)c3cccc(=O)n3C4)no2)c1	0%	-18%	-2%	i	7%	-6%
COC(=O)C1=C(c2ccc(OC(F)(F)F)cc2)C[C@@H]2CC[C@H]1N2C(=O)NC1CCCCC1	2%	-14%	?	-14	16µM*	?
CC1Cc2c(cnc3c2CN(C)CC3)CO1 (stereo not drawn)	6%[21 µM]	/	/	/	/	/
O=C(Nc1ccc(F)c(Cl)c1)N(Cc1ccc2c(c1)OCO2)C1CCN(Cc2ccccc2)CC1	9%	-46%	?	/	?	?
CC(=O)c1cccc(NC(=O)CCn2c(=O)oc3ccccc32)c1	0%	-52%	3%	0	-6%	-5%
CCN(C(=O)Cn1c(=O)oc2cc(S(=O)(=O)N3CCCCCC3)ccc21)c1cccc(C)c1	-3%	-34%	/	/	21µM*	?
c1ccc(-c2ccc(-c3n(-c4ccccn4)c4ccccc4[n+]3-c3ccccn3)cc2)cc1	6%	-7%	18µM*	-10	8.2µM*	5.8µM*
O=C(Cc1cc(=O)oc2cc(O)ccc12)NN=Cc1ccc(N(CCCl)CCCl)cc1	/	-2%	12%	-23	?	?
Cc1cc(C)c(S(=O)(=O)N2Cc3ccccc3-n3nncc3C2)c(C)c1	/	-18%	-16%	11	2.1µM*	5.2µM*
Cc1cc(-c2ccccc2)cc(-c2ccccc2)[n+]1CCc1ccccc1	2%	-28%	?	?	0.21µM*	0.18µM*
CCCN(C(=O)c1cc2c(=O)oc3ccccc3c2s1)c1cccc(Cl)c1	-3%	-2%	?	/	-3%	3%
CN1C2CCCC1CC(=O)C2	7%	/	/	/	/	/
O=C(Nc1c(Cl)cccc1Cl)Oc1cccc2cccnc12	/	-2%	?	128	4.6µM*	4.1µM*
COc1ccc(CNC(=O)Cn2c(=O)oc3cc(S(=O)(=O)N4CCCCCC4)ccc32)cc1	6%	-36%	-2%	/	16µM*	13µM*
COc1cc(CN=C(C)c2c(O)n(C3CCCCC3)c(=O)[nH]c2=O)cc(OC)c1	-2%	57%	?	-23	23µM*	?
COc1cc2c(cc1OC)C1C(=O)c3ccc4c(c3OC1CO2)CC(C(C)C)O4 (stereo not drawn)	/	-24%	?	-68*	0.033µM*	0.18µM*
C/C=C1\C[N@@+]2(C)CC[C@@]34C(=C(C=O)[C@H]1C[C@H]32)Nc1ccccc14	6%[56.1 µM]	/	/	/	/	/
CCn1c(P(C)(=O)O)nc2cc(NC(=O)c3ccccc3F)ccc21	3%	-3%	-6%	0	5%	-2%
CC(=O)N1CCN(c2ccc(OCC3CO[C@@](Cn4ccnc4)(c4ccc(Cl)cc4Cl)O3)cc2)CC1 (stereo partly drawn)	18%[56.1 µM]	/	/	/	6.5µM*	7.3µM*
CCn1c(NN=O)nc2ccccc21	12%	-28%	?	100	?	7.3µM*
CC(=O)[O][Hg][c]1ccccc1	32µM*	/	/	/	0.16µM*	0.16µM*
CN1C(CC(=O)c2ccccc2)CCCC1CC(O)c1ccccc1 (stereo not drawn)	5%[56.1 µM]	-30%	-4%	-18	-20%	?
SMILES	TDP1 inh	HepG2 viability	TGFb SMAD3 inh	IL1B secr inh	DT40 TDP1 no CPT	TDP1 cell CPT
CO[C@@H](C)[C@](O)(C(=O)OCC1=CCN2CC[C@@H](O)[C@H]12)C(C)C	10%[21 µM]	/	/	/	/	/
COC(=O)C1=C(c2cccc(OC)c2OC)C[C@@H]2CC[C@H]1N2C	0%	-8%	5%	9	-13%	-2%
Cc1nc2cc(F)ccc2n1C1CCN(Cc2nnnn2CCc2ccccc2)CC1	10%	1%	8%	?	?	16µM*
CN(CCCC(=O)c1cccnc1)N=O	5%	/	/	/	4%	0%
Cc1cccc(N=C2c3cc([N+](=O)[O-])ccc3-c3c2cc([N+](=O)[O-])cc3[N+](=O)[O-])c1	/	-16%	-6%	-96*	18µM*	8.2µM*
COC(=O)C1=C(c2ccc3ccccc3c2)C[C@@H]2CC[C@H]1N2C(=O)NC1Cc2ccccc2C1	-2%	-3%	?	-7	?	?
